Among all 65,000 compounds or so, about 120 (0.18%) were called active. This excerpt belongs to a sample that is enriched for actives. Unmarked numbers belong to inactive results. Cut-off read from the data, not from the text of the source: active = z-score below about -3; inactive = the rest.
Each molecule was assayed against Genome polyprotein (West Nile virus) (UniProt P06935) (assay: West Nile NS2B-NS3 proteinase blockers – biochemical, fluorogenic substrate, primary screen (AID 577)). Conditions: WNV NS2B-NS3 protease, fluorogenic substrate Ex360/Em465; stronger effect = lower value.
Genome polyprotein (West Nile virus), sequence (P06935 1371-1501 limits assumed): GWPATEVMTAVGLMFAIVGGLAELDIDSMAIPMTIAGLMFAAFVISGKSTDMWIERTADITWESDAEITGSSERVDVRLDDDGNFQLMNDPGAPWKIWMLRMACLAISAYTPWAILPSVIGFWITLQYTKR
Genome polyprotein (West Nile virus), sequence (P06935 1502-1679 limits assumed): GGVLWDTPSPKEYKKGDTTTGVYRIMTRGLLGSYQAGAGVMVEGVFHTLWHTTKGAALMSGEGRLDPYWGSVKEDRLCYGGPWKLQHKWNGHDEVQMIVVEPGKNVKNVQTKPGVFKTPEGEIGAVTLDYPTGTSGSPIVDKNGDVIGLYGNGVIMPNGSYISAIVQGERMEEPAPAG
Molecule O=c1c2c(nc3n1CCCCC3)sc1c(O)cccc12 has a z-score of -0.99.
Work on CCOC1CCCCC1NS(=O)(=O)c1ccc(Cl)cc1 (stereo not drawn) yielded a z-score of -0.25.
In the case of Cn1c(=NC(=O)c2cnccn2)sc2ccccc21, the z-score is reported as -1.53.
COc1ccc2oc(C)c(NC(C)=O)c2c1 gave a z-score of -0.59.
Molecule O=C(CCCN1C(=O)CSc2ncccc21)N1CCN(c2cccc(C(F)(F)F)c2)CC1 has a z-score of 0.85.
In the case of O=C(CNC(=O)c1ccc(Cl)cc1Cl)NCC(=O)Nc1ccccc1N1CCOCC1, the z-score is reported as -1.5.
O=C(c1cccc(S(=O)(=O)N2CCOCC2)c1)N1CCOCC1 was tested, and the z-score was -0.56.
For CCOc1ccccc1NC(=O)c1cc(S(=O)(=O)N2CCC3(CC2)OCCO3)ccc1F, the z-score was -0.89.
C=CCn1c(COc2cccc3cccnc23)nnc1SCC(=O)OC was tested, and the z-score was -1.04.
With COC(=O)c1oc2ccc(Br)cc2c1NC(C)=O the z-score was 0.25.
Molecule O=C(CC1(O)C(=O)N(CN2CCOCC2)c2ccccc21)c1ccccc1 (stereo not drawn) has a z-score of 2.57.
Molecule O=C(O)C1C2C=CC(C2)C1C(=O)N1CCN(CCO)CC1 (stereo not drawn) has a z-score of 0.43.
Cn1c(NC(=O)c2ccco2)c(-c2ccccc2Cl)c(=O)c2ccccc21 gave a z-score of -0.04.
Cc1cccc2nc(CNc3ccc(F)cc3)cn12 was tested, and the z-score was -0.49.
CN1CCN(C(=O)c2ccc(NS(=O)(=O)c3ccccc3)cc2)CC1 was tested, and the z-score was 0.73.
c1ccc(-c2noc(-c3cccs3)n2)nc1 showed a z-score of -0.18.
CCOc1ccccc1NC(=O)CCc1ccc(C)o1 gave a z-score of -0.55.
Molecule Cc1ccc2c(c1)NCC(C(=O)NC1CCC(C)CC1)O2 (stereo not drawn) has a z-score of 0.12.
Molecule Cc1noc(C)c1S(=O)(=O)NCCc1ccc(S(N)(=O)=O)cc1 has a z-score of -0.09.
Work on COc1ccc2c(Cl)c(-c3nnco3)sc2c1 yielded a z-score of -0.13.
Work on Cc1ccc(S(=O)(=O)n2nc(OC(=O)C(C)(C)C)cc2N)cc1 yielded a z-score of 0.18.
Work on COc1ccc(S(=O)(=O)N2CCN(c3ncnc4c(-c5ccccc5)nsc34)CC2)cc1 yielded a z-score of -0.64.
In the case of COc1ccc(C)c2sc(=NC(=O)c3ccc(C#N)cc3)n(C)c12, the z-score is reported as 0.36.
With c1ccc(-c2nnc3n2NC(c2ccc4c(c2)OCO4)S3)cc1 (stereo not drawn) the z-score was -0.39.
For Nc1cc(OC(=O)c2ccccc2Br)nn1S(=O)(=O)c1ccccc1, the z-score was -6.2 (active).
O=S(=O)(CCc1nc2ccccc2o1)c1ccc(Cl)cc1 was tested, and the z-score was 0.84.
CC1CCN(c2nc3c(c(=O)[nH]c(=O)n3C)n2CCCc2ccccc2)CC1 showed a z-score of -0.61.
For Cc1noc(C)c1COC(=O)Cn1c(C)nc2ccccc21, the z-score was -1.33.
CCCS(=O)(=O)N1CCCC(C(=O)N2CCN(c3ccccc3)CC2)C1 (stereo not drawn) gave a z-score of 0.81.
With Cc1ccc(NC(=O)C2CC(c3ccc(F)cc3)=NO2)cc1 (stereo not drawn) the z-score was -0.46.
Cc1cccc(-n2c(N)cc(=O)nc2SC(C)C(=O)NC2CCCCC2)c1 (stereo not drawn) gave a z-score of -0.09.
With COCCCN(C(=O)Cn1ncc2c(=O)oc3ccc(C)cc3c21)C(C)c1ccncc1 (stereo not drawn) the z-score was -0.67.
O=C(NCc1ccco1)c1ccc(CS(=O)(=O)Cc2ccc(F)cc2)o1 was tested, and the z-score was -0.19.
COCCN1Cc2cccc(C(=O)Nc3ccccc3OC)c2C1=O gave a z-score of -0.41.
For CCOC(=O)N1CCN(C(=O)CN(C2CCCCC2)S(C)(=O)=O)CC1, the z-score was -1.44.
COc1ccccc1N=C1SC(C)CN1C(=O)C1CCC1 (stereo not drawn) gave a z-score of -0.3.
COc1ccc(-c2ccc(Nc3ccc(S(=O)(=O)N4CCCC4)cc3)nn2)cc1OC was tested, and the z-score was -0.56.
Work on CCOC(=O)C1=C(CNC2CCCCC2)NC(=O)NC1c1cc(C)ccc1C (stereo not drawn) yielded a z-score of -0.35.
For O=C(COc1ncnc2ccccc12)NC(=O)NCc1ccccc1, the z-score was 0.88.
Molecule CCOC(=O)C1CCCN(C(=O)Cn2ncc3c(=O)oc4ccc(C)cc4c32)C1 (stereo not drawn) has a z-score of -0.8.
For COc1ccc(OC)c(S(=O)(=O)Nc2ccccc2F)c1, the z-score was 0.89.
Cc1oc(CC(C)C)c(CN2CCCC2)c1C(=O)O gave a z-score of 0.09.
CCOc1ccccc1Nc1nnc(SCC(=O)Nc2cc(C)on2)s1 gave a z-score of -1.46.
Work on O=C(NCc1ccco1)C1CCCN(S(=O)(=O)c2cnc[nH]2)C1 (stereo not drawn) yielded a z-score of 0.15.
In the case of COCc1cc(C)nc(SCC(=O)Nc2cccc(C)c2)c1C#N, the z-score is reported as 1.36.
In the case of O=C(O)Cc1ccc(NC(=O)C2CCCCC2C(=O)O)cc1 (stereo not drawn), the z-score is reported as 0.69.
O=c1[nH][nH]c(=O)c2cc(N3CCCC3)ccc12 showed a z-score of 0.92.
COC(=O)C1=C(C)NC2=C(C(=O)c3ccccc32)C1c1ccc(-c2ccc(C(=O)O)cc2)o1 (stereo not drawn) gave a z-score of 0.76.
For Cc1ccc(CNC(=O)CCCNC(=O)c2ccc(Cl)cc2)n1C, the z-score was 0.2.
O=C(Cn1c(-c2ccccn2)nc2ccccc21)NCCN1CCOCC1 showed a z-score of 0.41.
C=CCOc1ccc(/C=N/n2cncn2)cc1OC gave a z-score of 1.7.
CNC(=O)n1ccc(C(=O)N2CCCCC2)n1 gave a z-score of 1.25.
With CC(C)Cn1c(CN(Cc2ccccc2)Cc2ccccc2)nc2c1c(=O)n(C)c(=O)n2C the z-score was 0.14.
CCCCN=C(N)/C(C(=O)OCC)=C(\O)c1ccc(OC)cc1 showed a z-score of 0.82.
Cc1ccccc1N1CC(c2nc3ccccc3[nH]2)CC1=O (stereo not drawn) showed a z-score of 1.22.
Cc1cc(N2C(=O)C(=O)/C(=C(/O)c3ccc(Cl)cc3)C2c2cccc(Br)c2)no1 (stereo not drawn) showed a z-score of 0.05.
With Cc1c(C(=O)Nc2ccccc2Cl)oc2ccc(S(=O)(=O)N3CCC4(CC3)OCCO4)cc12 the z-score was -1.64.
O=C(c1ccco1)N(Cc1nc2ccccc2c(=O)[nH]1)C1CCCC1 was tested, and the z-score was -1.19.
Molecule CC(=O)N(Cc1cccs1)C1CCOC(C)(C)C1 (stereo not drawn) has a z-score of 0.1.
For CC(=O)N1CCN(C(=O)c2cccc(S(=O)(=O)Nc3ccc(C)cc3)c2)CC1, the z-score was -4.83 (active).
CC(C)OCCCNC(=O)C1CC(=O)N(C2CCCCCCC2)C1 (stereo not drawn) showed a z-score of -1.25.
Work on Cc1cc2nc(-c3ccc(NC(=O)c4cccnc4)cc3)oc2cc1C yielded a z-score of -0.13.
CCCCN(CC)C(=O)CN(C)S(=O)(=O)c1cccc2nsnc12 was tested, and the z-score was 1.67.
NS(=O)(=O)c1cc2c(cc1Cl)NC(C(Cl)Cl)NS2(=O)=O (stereo not drawn) showed a z-score of 1.86.
Molecule CC(NC(=O)c1ccc(Cl)cc1)C(=O)N1CCCCC1 (stereo not drawn) has a z-score of -0.48.
CC(=NCc1ccco1)C1=C(O)c2ccccc2C1=O showed a z-score of 0.81.
Cc1cc(N2CCCC2=O)cc(C)c1S(N)(=O)=O showed a z-score of 0.56.
For CC(=O)N1CC2(C)CN(C(C)=O)CC(C)(C1)C2=O, the z-score was -0.17.
In the case of CCn1c(SCCC(C)C)nnc1-c1c[nH]c2ccccc12, the z-score is reported as -0.65.
In the case of CCN(CC(=O)NC(C)C)C(=O)CCNC(=O)c1ccc(Cl)cc1, the z-score is reported as -3.81 (active).
In the case of O=C(Nc1ccccc1N1CCCCC1)c1ccc2nccnc2c1, the z-score is reported as -0.92.
With c1ccc(-c2cc(-c3nnc4sc(-c5ccccn5)nn34)[nH]n2)cc1 the z-score was -1.41.
For CC1Cc2ccccc2N1C(=O)CSc1nnc(-c2ccc(S(=O)(=O)N3CCCCC3)cc2)o1 (stereo not drawn), the z-score was 0.94.
In the case of Cn1c(=O)[nH]c(=O)c2c1nc(N1CCN(CCO)CC1)n2CCSc1nc2ccccc2s1, the z-score is reported as 0.89.
For Cc1cccc(N2CC(C)Cn3c2nc2c3c(=O)n(CC(=O)OCc3ccccc3)c(=O)n2C)c1 (stereo not drawn), the z-score was -0.58.
In the case of COc1ccc(C(=O)c2oc3ccc(Br)cc3c2NC(C)=O)cc1, the z-score is reported as -3 (active).
Cn1c(=O)cc(OCCCC(=O)N2CCN(Cc3ccc4c(c3)OCO4)CC2)c2ccccc21 was tested, and the z-score was -0.06.
Work on CCCn1c(=O)c2[nH]c(C3CCCC3)nc2n(CCC)c1=O yielded a z-score of 0.05.
Work on CCOC(=O)N1CCN(CC(=O)c2ccc3c(c2)CCN3)CC1 yielded a z-score of -0.8.
In the case of O=C(CC1N=C2c3ccccc3N=C(SCc3ccccc3Cl)N2C1=O)NCc1ccco1 (stereo not drawn), the z-score is reported as 1.46.
With O=C(CN1C(=O)COc2ccccc21)Nc1ccc(F)cc1 the z-score was 1.4.
CCNC(=O)N1CCNC(=O)C1CC(=O)Nc1ccc(C(=O)OCC)cc1 (stereo not drawn) gave a z-score of -0.78.
O=C(Nc1ccccc1N1CCCCC1)c1cccc(F)c1 gave a z-score of 0.74.
For O=C(Cc1c(F)cccc1Cl)N1CCN(C(=O)c2ccco2)CC1, the z-score was 0.71.
CCOC(=O)c1cnc(-n2nc(C)cc2C)nc1-n1nc(C)cc1C was tested, and the z-score was 0.5.
Molecule O=C(Cn1cnc2c(nnn2-c2ccccc2)c1=O)N1CCC(Cc2ccccc2)CC1 has a z-score of 2.2.
O=C(Nc1ccon1)c1sc2ccccc2c1Cl showed a z-score of 1.15.
CC1Cc2ccccc2N1C(=O)CSc1nc2ccccc2o1 (stereo not drawn) showed a z-score of -0.42.
Work on COc1ccccc1CNC(=O)CCn1c(=O)sc2ccccc21 yielded a z-score of 0.34.
With CC(=O)N1CSCC1C(=O)O (stereo not drawn) the z-score was -5.15 (active).
CCOCC(=O)NCc1ccc2c(c1)cc(C)n2C gave a z-score of -0.69.
Molecule CCOC(=O)N1CCC(NC(=O)C(C)n2c3ccccc3c3cnn(C)c(=O)c32)CC1 (stereo not drawn) has a z-score of -0.72.
In the case of O=C1Nc2ccccc2C12Nc1ccccc1S2 (stereo not drawn), the z-score is reported as -0.84.
For O=C1CSC(c2cccc(F)c2)N1c1ccccc1F (stereo not drawn), the z-score was -0.93.
For COc1ccc(-n2c(SCC(=O)Nc3ccc4c(c3)OCO4)nnc2C(C)N2CCCCC2)cc1 (stereo not drawn), the z-score was -0.67.
Molecule COc1ccc(NC(=O)Nc2cccc3cccnc23)cc1 has a z-score of -0.61.
Molecule CCOC(=O)N1CCC(NC(=O)c2ccc3nc(N4CCOCC4)sc3c2)CC1 has a z-score of -0.98.
In the case of CCn1cc(C(=O)NCc2ccc(OC)cc2OC)c(=O)c2ccc(C)nc21, the z-score is reported as 0.31.

From PubChem BioAssay AID577 (University of Pittsburgh Molecular Library Screening Center, 2007)
